# Assay results as given in PubChem BioAssay.
# Calls of active or inactive are those of the source. The rule behind the calls is not given here.
# Biological target: Pantothenate synthetase (Mycobacterium tuberculosis (strain ATCC 25618 / H37Rv)) (UniProt P9WIL5)
# Assay: Coupled enzyme confirmation of inhibitors against recombinant Mtb PanC (AID 375);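 note: 0% = full reaction with vehicle and 100% = no enzyme background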
# Conditions: coupled enzyme assay; at 10 µM, hits give high values
# Sequence of Pantothenate synthetase (Mycobacterium tuberculosis (strain ATCC 25618 / H37Rv)) (P9WIL5 whole entry, looked up): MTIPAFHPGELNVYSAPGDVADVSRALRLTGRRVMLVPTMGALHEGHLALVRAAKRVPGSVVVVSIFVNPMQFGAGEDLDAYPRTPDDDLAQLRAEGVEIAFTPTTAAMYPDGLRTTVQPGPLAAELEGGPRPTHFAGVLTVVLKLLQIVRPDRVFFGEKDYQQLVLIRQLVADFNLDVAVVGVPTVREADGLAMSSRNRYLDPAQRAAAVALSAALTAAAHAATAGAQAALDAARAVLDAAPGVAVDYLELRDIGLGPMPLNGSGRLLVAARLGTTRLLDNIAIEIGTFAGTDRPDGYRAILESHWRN
row,Structure (SMILES),inhibition
1,Cn1ccnc1SCCC#N,7% (inactive)
2,COc1ccc(OC)c(S(=O)(=O)N2CCN(c3c(C)cccc3C)CC2)c1,1% (inactive)
3,COc1ccc(CC(=O)NCc2ccccc2)cc1S(=O)(=O)N1CCOCC1,0% (inactive)
4,c1ccn2c(SCc3cn4ccsc4n3)nnc2c1,1% (inactive)
5,COc1ccc(-c2cc(C(F)(F)F)nc(N3CCN(c4ccc(F)cc4)CC3)n2)cc1OC,0% (inactive)
6,COc1ccc(Cl)cc1NC(=O)CCN1CCN(c2ccccc2C)CC1,0% (inactive)
7,CCn1c(SCC(=O)Nc2ccccc2F)nc2c(c1=O)SC(C)C2 (stereo not drawn),0% (inactive)
8,CCCn1c2c(c(O)c(C(=O)Nc3ccc(C)cn3)c1=O)CCCC2,4% (inactive)
9,Nc1nc(-c2ccc(Br)s2)c(Br)s1,2% (inactive)
10,N#Cc1ccccc1NC(=O)CSc1nnc(-c2ccccc2)n1-c1ccccc1,0% (inactive)
11,COc1ccccc1NC(=O)c1cc2n(n1)C(C(F)(F)F)CC(c1ccc3c(c1)OCO3)N2 (stereo not drawn),0% (inactive)
12,COc1ccc(S(=O)(=O)Nc2ccccc2SC)cc1C,0% (inactive)
13,CC(=O)Nc1ccc(S(=O)(=O)Nc2nc3c(s2)CCCC3)cc1,2% (inactive)
14,COc1ccccc1N1CCN(C(=O)N2CCOCC2)CC1,0% (inactive)
15,C/C=C(\C)c1nnc(NC(=O)OCC)s1,0% (inactive)
16,CN(C)c1cc(NC(=O)CN2CCOCC2)c2ccccc2n1,3% (inactive)
17,N#Cc1c(NC(=O)CSc2nc(N)cc(=O)[nH]2)sc2c1CCCCCC2,0% (inactive)
18,CC1=C(C(=O)OC2CCCCC2)C(c2ccc(C)o2)C2=C(CC(C)(C)CC2=O)N1 (stereo not drawn),0% (inactive)
